From PubChem BioAssay (EPA / NIEHS)
Several values for one entry are separate records, joined by “and”; a condition that tells them apart may be missing. Equal values may be shown once. Results filed as inconclusive are left out. A structure can be active in one record and inactive in another. Activity calls are given as the source filed them. The calls were made as follows, unless noted: active = hit-call score of the fitted dose curve at least 0.9, where 1 is the maximum; inconclusive = response in the unintended direction; inactive = score below 0.9.

Experiments:
[1] = test system: frog Estrogen Receptor (ER2), gene 100174814; test: ATG_frER2_XSP2: Attagene TRANS-FACTORIAL Multi-Species (XSP2) HepG2 Assay for frog Estrogen Receptor (ER2) (AID 2283828)
How it was run: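 Induction of reporter mRNA, baseline set by DMSO, is the endpoint. The panel was run in transfected HepG2 cells over 24 h, with 3 nM 6-alpha-fluorotestosterone and 1.5 nM norgestrel present to stimulate androgen receptor.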

[2] = biological target: Peroxisome proliferator-activated receptor gamma (Homo sapiens) (UniProt P37231); test: ATG_hPPARg_XSP2: Attagene TRANS-FACTORIAL Multi-Species (XSP2) HepG2 Assay for human Peroxisome Proliferator-activated Receptor gamma (PPARg) (AID 2283829);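 also: actives raise reporter mRNA above DMSO so AC50 reflects PPARg activation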
Chain of Peroxisome proliferator-activated receptor gamma (Homo sapiens) (P37231 whole entry, looked up, the tested form may be a part): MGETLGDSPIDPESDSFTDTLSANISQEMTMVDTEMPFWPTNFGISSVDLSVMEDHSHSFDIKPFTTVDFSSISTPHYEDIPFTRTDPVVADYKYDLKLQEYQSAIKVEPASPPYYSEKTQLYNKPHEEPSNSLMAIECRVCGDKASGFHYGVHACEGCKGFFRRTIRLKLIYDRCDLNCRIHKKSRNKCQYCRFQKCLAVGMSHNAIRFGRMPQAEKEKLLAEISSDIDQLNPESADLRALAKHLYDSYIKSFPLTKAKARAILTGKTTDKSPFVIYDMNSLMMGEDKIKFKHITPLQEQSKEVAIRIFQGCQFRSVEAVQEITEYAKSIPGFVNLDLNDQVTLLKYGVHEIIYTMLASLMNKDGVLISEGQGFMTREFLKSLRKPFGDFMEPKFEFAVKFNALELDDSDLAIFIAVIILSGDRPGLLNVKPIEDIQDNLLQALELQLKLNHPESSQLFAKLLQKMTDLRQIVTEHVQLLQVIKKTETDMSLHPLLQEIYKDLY
How it was run: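 Transient MRTU transfection, HepG2; TRANS format (exogenous NR-Gal4 chimeras). 24 h chemical exposure with 3 nM 6-alpha-fluorotestosterone and 1.5 nM norgestrel present. Readout: reporter mRNA via RT-PCR/CE fluorescence, up-direction vs DMSO.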

[3] = biological target: Nuclear receptor subfamily 1 group I member 2 (Mus musculus) (UniProt O54915); test: ATG_mPXR_XSP2: Attagene TRANS-FACTORIAL Multi-Species (XSP1) HepG2 Assay for mouse Pregnane X Receptor (PXR) (AID 2283831)
Chain of Nuclear receptor subfamily 1 group I member 2 (Mus musculus) (O54915 whole entry, looked up, the tested form may be a part): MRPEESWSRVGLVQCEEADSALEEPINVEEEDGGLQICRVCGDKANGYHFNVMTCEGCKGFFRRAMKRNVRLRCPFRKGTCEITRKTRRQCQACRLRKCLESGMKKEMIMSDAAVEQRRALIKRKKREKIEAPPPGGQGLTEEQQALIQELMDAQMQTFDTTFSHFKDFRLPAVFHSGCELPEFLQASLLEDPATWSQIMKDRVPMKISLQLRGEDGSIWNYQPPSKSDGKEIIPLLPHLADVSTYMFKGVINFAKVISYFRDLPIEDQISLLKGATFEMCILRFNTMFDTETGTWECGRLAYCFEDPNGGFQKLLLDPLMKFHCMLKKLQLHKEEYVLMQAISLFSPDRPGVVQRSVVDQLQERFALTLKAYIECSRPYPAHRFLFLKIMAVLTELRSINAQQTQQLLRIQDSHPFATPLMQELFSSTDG
How it was run: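 Transient HepG2 transfection, multiplexed GAL4-UAS reporters, NR-GAL4 chimeras. 24 h compound exposure. Readout: reporter mRNA, RT-PCR, fluorescent capillary electrophoresis; positive direction vs DMSO baseline.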

[4] = biological target: zebrafish Thyroid Hormone Receptor alpha (TRa), thraa (gene 30670) (UniProt Q98867); test: ATG_zfTRa_XSP2: Attagene TRANS-FACTORIAL Multi-Species (XSP1) HepG2 Assay for zebrafish Thyroid Hormone Receptor alpha (TRa) (AID 2283832);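 also: actives raise zebrafish TRa-Gal4 reporter transcript above DMSO baseline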
Chain of zebrafish Thyroid Hormone Receptor alpha (TRa), thraa (gene 30670) (Q98867 whole entry, looked up, the tested form may be a part): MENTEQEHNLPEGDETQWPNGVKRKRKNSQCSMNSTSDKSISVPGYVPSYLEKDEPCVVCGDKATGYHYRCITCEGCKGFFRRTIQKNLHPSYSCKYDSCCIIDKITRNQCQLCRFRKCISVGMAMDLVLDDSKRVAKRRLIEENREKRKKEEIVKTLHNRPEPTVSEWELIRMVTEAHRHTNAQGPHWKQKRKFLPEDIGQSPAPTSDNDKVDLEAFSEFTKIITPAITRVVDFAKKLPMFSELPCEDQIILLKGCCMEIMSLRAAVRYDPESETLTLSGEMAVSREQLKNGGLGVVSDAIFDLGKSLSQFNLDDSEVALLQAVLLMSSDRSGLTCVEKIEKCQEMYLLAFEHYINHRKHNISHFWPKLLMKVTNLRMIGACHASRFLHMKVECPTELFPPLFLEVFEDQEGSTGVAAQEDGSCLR
How it was run: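 HepG2, transient MRTU transfection, exogenous NR-Gal4 chimeras; 24 h dosing; mRNA readout via RT-PCR/CE fluorescence; positive direction vs DMSO.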

[5] = test system: zebrafish Peroxisome Proliferator-activated Receptor gamma (PPARg), gene 557037; test: ATG_zfPPARg_XSP2: Attagene TRANS-FACTORIAL Multi-Species (XSP2) HepG2 Assay for zebrafish Peroxisome Proliferator-activated Receptor gamma (PPARg) (AID 2283833);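 also: reporter mRNA from a zebrafish PPARg GAL4 chimera measured by RT-PCR and capillary electrophoresis; actives increase reporter signal over DMSO so AC50 reflects activation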
How it was run: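 Transfect HepG2 with multiplexed GAL4-UAS reporter constructs; dose chemical 24 h; isolate RNA, reverse-transcribe, PCR-amplify, label and digest reporter products; resolve by capillary electrophoresis. Activity taken as increase over DMSO.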

[6] = test system: turtle Thyroid Hormone Receptor, alpha (TRa), gene 101949057; test: ATG_trTRa_XSP2: Attagene TRANS-FACTORIAL Multi-Species (XSP1) HepG2 Assay for turtle Thyroid Hormone Receptor, alpha (TRa) (AID 2283834);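 also: hits raise reporter mRNA over the DMSO baseline so AC50 marks activators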
How it was run: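 Readout: reporter mRNA induction, fluorescence after RT-PCR, HpaI digestion and capillary electrophoresis. Transiently transfected HepG2, exogenous NR-Gal4 chimera driving GAL4-UAS reporter, 24 h compound exposure. Activity fitted upward relative to DMSO baseline.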

[7] = ATG_M_61_XSP2: Attagene TRANS-FACTORIAL Multi-Species (XSP2) HepG2 Assay for M61 Transcription Factor (Internal Marker) (AID 2283835; active = hit-call score of the fitted dose curve at least 0.9, where 1 is the maximum; inactive = score below 0.9;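 also: reporter mRNA of an internal background marker read by RT-PCR and capillary electrophoresis; active means a rise in signal above the DMSO baseline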)
How it was run: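 Signal was mRNA induction detected as fluorescence after RT-PCR and capillary electrophoresis, analysed in the gain direction with DMSO as baseline. HepG2 cells transiently carrying reporter constructs received chemicals for 24 h.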

[8] = biological target: zebrafish Thyroid Hormone Receptor beta (TRb), thrb (gene 30607) (UniProt Q9PVE4); test: ATG_zfTRb_XSP2: Attagene TRANS-FACTORIAL Multi-Species (XSP1) HepG2 Assay for zebrafish Thyroid Hormone Receptor beta (TRb) (AID 2283836)
Chain of zebrafish Thyroid Hormone Receptor beta (TRb), thrb (gene 30607) (Q9PVE4 whole entry, looked up): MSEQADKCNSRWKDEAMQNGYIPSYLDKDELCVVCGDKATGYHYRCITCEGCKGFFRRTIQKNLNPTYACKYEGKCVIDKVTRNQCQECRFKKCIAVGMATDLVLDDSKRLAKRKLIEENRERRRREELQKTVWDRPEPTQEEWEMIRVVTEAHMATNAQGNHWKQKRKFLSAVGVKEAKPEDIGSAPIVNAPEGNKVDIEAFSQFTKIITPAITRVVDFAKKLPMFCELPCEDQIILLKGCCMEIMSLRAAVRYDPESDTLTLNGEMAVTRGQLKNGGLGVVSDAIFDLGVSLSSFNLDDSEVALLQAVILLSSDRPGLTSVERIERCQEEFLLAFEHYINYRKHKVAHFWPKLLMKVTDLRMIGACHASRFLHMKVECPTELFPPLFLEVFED
How it was run: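 Transfect HepG2 with multiple reporter transcription units, dose chemical, incubate 24 h. Isolate RNA, reverse-transcribe, amplify and fluorescently label reporter sequences, digest with HpaI, then resolve by capillary electrophoresis. Positive direction fitted against DMSO.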

[9] = ATG_XTT_Cytotoxicity_XSP2: Cytotoxicity Assessment in the Attagene TRANS-FACTORIAL Multi-Species (XSP2) HepG2 Assay (AID 2283837)
Method: ATG_XSP2_XTT_Cytotoxicity_multi-species is a cell-based, single-readout assay that uses HepG2, a human liver cell line, with measurements taken at 24 hours after chemical dosing in a 24-well plate.ATG_XTT_Cytotoxicity_XSP2 is an assay component measured from the ATG_XSP2_XTT_Cytotoxicity_multi-species assay. It is designed to make measurements of cell number, a form of viability reporter, as detected with fluorescence intensity signals by XTT cytotoxicity assay technology.Data from the assay component ATG_XTT_Cytotoxicity_XSP2 was analyzed into 1 assay endpoint. This assay endpoint, ATG_XTT_Cytotoxicity_XSP2, was analyzed in the positive analysis fitting direction relative to DMSO as the negative control and baseline of activity. Using a type of viability reporter, loss-of-signal activity can be used to understand changes in the viability. Furthermore, this assay endpoint can be referred to as a primary readout, because the performed assay has only produced 1 assay endpoint. To generalize the intended target to other relatable targets, this assay endpoint is annotated to the cell cycle intended target family, where the subfamily is cytotoxicity.
Human liver HepG2 cells are transiently transfected with multiple reporter transcription units (MRTUs) in 6-well plates using FuGene 6 reagent (Roche; 3 ml FuGene/1 mg DNA). The MRTU constructs are regulated by a cis-regulating element (promoter). […] A major difference between the CIS and TRANS system is that in CIS activities of endogenous TFs are measured, whereas the TRANS assay evaluates changes in activities of exogenous, chimeric NR-Gal4 proteins. […] At the end of 24 hour incubation, total RNA was isolated using TriZol reagent (Invitrogen). […] The fragments were purified using Qiaquick PCR columns (Qiagen), analyzed on an ABI 3130xL genetic analyzer (Applied Biosystems) with peak positions identified by using a set of X-rhodamine (ROX)-labeled MapMarker1000 molecular weight standards (BioVentures). […]

[10] = biological target: human Thyroid hormone Receptor alpha (TRa), THRA (gene 7067) (UniProt P10827); test: ATG_hTRa_XSP2: Attagene TRANS-FACTORIAL Multi-Species (XSP2) HepG2 Assay for human Thyroid hormone Receptor alpha (TRa) (AID 2283838)
Chain of human Thyroid hormone Receptor alpha (TRa), THRA (gene 7067) (P10827 whole entry, looked up, the tested form may be a part): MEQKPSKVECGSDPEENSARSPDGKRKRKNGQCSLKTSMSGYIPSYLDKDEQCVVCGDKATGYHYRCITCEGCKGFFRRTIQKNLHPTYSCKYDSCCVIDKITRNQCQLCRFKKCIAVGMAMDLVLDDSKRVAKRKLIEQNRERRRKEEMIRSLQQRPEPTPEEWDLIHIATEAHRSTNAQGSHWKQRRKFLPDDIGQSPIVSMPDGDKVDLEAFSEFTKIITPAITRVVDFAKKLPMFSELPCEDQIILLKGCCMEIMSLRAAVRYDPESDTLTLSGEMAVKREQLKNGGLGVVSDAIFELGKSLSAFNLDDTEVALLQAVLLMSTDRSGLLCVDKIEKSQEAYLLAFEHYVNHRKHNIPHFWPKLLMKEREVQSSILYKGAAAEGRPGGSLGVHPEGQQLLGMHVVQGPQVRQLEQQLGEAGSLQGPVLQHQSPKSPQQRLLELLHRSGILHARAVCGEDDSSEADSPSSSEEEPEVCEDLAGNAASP
How it was run: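 Reporter transcripts were read by RT-PCR with fluorescent primer extension, HpaI digestion and capillary electrophoresis. These came from HepG2 cells carrying multiplexed TRa-Gal4 TRANS constructs, harvested 24 hours after dosing. The medium also held 6-alpha-fluorotestosterone (3 nM) and norgestrel (1.5 nM), and increases were fitted against DMSO.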

Measured: AC50

CCOC(=O)C(O)(c1ccc(Cl)cc1)c1ccc(Cl)cc1
inactive: [4] | [5] | [6] | [7] | [8] | [10]
active: [1] 9.66 µM and 8.68 µM | [2] 17.4 µM and 31.3 µM | [3] 7.9 µM and 8.04 µM | [9] 100 µM | [10] 55.6 µM

CCC(=O)O[C@H]1CC[C@H]2[C@@H]3CCC4=CC(=O)CC[C@]4(C)[C@H]3CC[C@]12C
active: [1] 29.8 nM
inactive: [2] | [6] | [7] | [8] | [10]

CC(C)(O)C(=O)Nc1ccc([N+](=O)[O-])c(C(F)(F)F)c1
inactive: [1] | [3] | [4] | [6] | [7] | [8] | [10]

ClC(Cl)=C(c1ccc(Cl)cc1)c1ccc(Cl)cc1
inactive: [2] | [3] | [6] | [8]
active: [1] 10000 nM

C[C@]12CCC(=O)C=C1CC[C@@H]1[C@@H]2CC[C@@]2(C)[C@H]1CC[C@]2(C)O
inactive: [2] | [6] | [7] | [10]
active: [1] 11.6 nM

c1cc2ccc3cccc4ccc(c1)c2c34
inactive: [1] | [2] | [4] | [5] | [6] | [8] | [9] | [10]
active: [1] 5720 nM | [2] 140 µM | [3] 19.6 µM and 15 µM

CC(c1ccc(O)cc1)(c1ccc(O)cc1)c1ccc(O)cc1
inactive: [1] | [2] | [4] | [5] | [6] | [7] | [8]

C[C@]12CCC(=O)C=C1CC[C@@H]1[C@@H]2CC[C@]2(C)C(=O)CC[C@@H]12
inactive: [1] | [2] | [3] | [6] | [7] | [8] | [10]
active: [1] 552 nM

Oc1ccc(C(c2ccc(O)cc2)(C(F)(F)F)C(F)(F)F)cc1
inactive: [2] | [3] | [4] | [5] | [6]
active: [1] 151 nM and 386 nM

CC(C)(c1ccccc1)c1ccc(O)cc1
active: [1] 1560 nM
inactive: [2] | [6] | [7] | [8] | [10]

Cc1cc(-c2ccc(N)c(C)c2)ccc1N
active: [1] 22.1 µM and 10.6 µM | [2] 16.2 µM and 72.1 µM and 100 µM | [3] 5.2 µM | [5] 10.8 µM
inactive: [3] | [4] | [5] | [6] | [8] | [9] | [10]

Clc1ccc(C(c2ccccc2Cl)C(Cl)(Cl)Cl)cc1 (stereo not drawn)
active: [1] 824 nM | [3] 5.09 µM
inactive: [2] | [7] | [10]
